Rows were chosen to be rich in hits. Some 3.4% of all compounds tested hit in one or more screens of this group.
HGIII-sPLA2 inh: Blocks human group III sPLA2 activity | QFRET BODIPY PC-A2 liposome hydrolysis, fluorescence | Q9NZ20 | inhibition, % at 12.2 µM | 370,000 compounds, 0.56% hits;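 active = inhibition above mean plus 3 SD of compounds lying within the high and low control bounds, cut at about 19% in these data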;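 also: 0% = median of test compound wells and 100% = no enzyme DMSO wells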
PLCg1 inh: PLC-gamma1 (human) inhibition, primary screen; 370,000 compounds, 0.84% hits; inhibition, % at 12.2 µM; AID 720700; purified PLC-gamma1, fluorogenic substrate, fluorescence; in the data active = inhibition above about 9.5%
proKLK7 act: activators of human kallikrein-7 zymogen | purified proKLK7, EDANS-DABCYL substrate fluorescence; 100% is mature enzyme control, 0% vehicle | P49862 | 370,000 compounds, 0.9% hits | activation, % at 7 µM;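 active = activation above the mean of all tested compounds plus 3 SD, computed per campaign excluding outliers beyond control limits, cut at about 13% in these data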
ADAM10 inh: inhibits human ADAM10; 370,000 compounds, 0.62% hits; inhibition, % at 7 µM; O14672; recombinant ADAM10, EDANS/DABCYL FRET peptide cleavage, 3 h; AID 720582;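 active = inhibition above a per-campaign cutoff equal to the mean of compounds falling between control-based bounds plus 3 SD, cut at about 20% in these data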;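 also: 0% = DMSO wells while the 100% control is not disclosed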
PLCb3 inh: inhibitors of human phospholipase C beta3 | Purified PLC-beta3, fluorogenic substrate, fluorescence | 370,000 compounds, 0.18% hits | Q01970 | AID 720704 | inhibition, % at 12.2 µM; in the data active = inhibition above about 11%;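 also: 0% = median of compound wells on plate and 100% = full blocker control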
Target sequence (Q01970 whole entry, looked up): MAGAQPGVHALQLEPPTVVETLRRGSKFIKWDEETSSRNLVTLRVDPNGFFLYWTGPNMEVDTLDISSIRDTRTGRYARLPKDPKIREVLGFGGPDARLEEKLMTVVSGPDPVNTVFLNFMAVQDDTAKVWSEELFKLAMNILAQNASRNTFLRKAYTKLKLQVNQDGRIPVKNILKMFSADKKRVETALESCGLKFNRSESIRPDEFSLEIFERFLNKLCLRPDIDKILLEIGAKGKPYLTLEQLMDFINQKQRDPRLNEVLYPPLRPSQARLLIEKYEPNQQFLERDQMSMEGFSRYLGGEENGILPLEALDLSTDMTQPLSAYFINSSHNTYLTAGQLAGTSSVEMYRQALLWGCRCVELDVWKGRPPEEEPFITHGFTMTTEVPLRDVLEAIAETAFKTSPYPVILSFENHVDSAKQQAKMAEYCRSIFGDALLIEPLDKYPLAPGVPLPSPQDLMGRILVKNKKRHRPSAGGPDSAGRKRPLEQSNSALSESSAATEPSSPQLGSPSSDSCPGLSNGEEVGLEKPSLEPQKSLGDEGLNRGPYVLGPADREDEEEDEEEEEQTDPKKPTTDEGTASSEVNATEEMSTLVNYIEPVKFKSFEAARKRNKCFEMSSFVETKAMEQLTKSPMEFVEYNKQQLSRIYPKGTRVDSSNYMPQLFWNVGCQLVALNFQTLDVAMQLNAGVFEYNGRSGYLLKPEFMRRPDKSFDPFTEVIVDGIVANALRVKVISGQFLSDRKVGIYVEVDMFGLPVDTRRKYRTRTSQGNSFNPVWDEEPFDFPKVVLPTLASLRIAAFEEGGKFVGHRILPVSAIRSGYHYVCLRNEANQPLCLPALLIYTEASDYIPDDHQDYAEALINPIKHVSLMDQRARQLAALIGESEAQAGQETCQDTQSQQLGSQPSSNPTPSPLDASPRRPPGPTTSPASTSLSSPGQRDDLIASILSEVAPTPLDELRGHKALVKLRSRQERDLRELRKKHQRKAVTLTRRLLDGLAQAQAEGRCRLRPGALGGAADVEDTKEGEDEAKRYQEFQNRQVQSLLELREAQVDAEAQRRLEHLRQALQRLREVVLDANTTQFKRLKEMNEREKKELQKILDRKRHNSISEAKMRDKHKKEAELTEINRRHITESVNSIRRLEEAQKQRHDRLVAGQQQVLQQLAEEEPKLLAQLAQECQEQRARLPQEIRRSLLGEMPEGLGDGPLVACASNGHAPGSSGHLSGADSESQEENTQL
ADAM17 inh: inhibitors of human ADAM17; P78536; recombinant ADAM17, EDANS/DABCYL FRET peptide cleavage; AID 720648; 370,000 compounds, 0.83% hits; inhibition, % at 6.95 µM;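 active = inhibition above the mean of compounds lying between control limits plus 3 SD, set per campaign, cut at about 8.5% in these data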;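 also: 0% = DMSO-only wells as the low control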
sPLA2 confirm: human GIII-sPLA2 inhibition, confirmation | shares compounds with HGIII-sPLA2 inh | recombinant hGIII-sPLA2, BODIPY PC-A2 QFRET fluorescence | inhibition, % at 12.2 µM | 2,000 compounds, 34% hits;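 active = mean inhibition across triplicates above the hit cutoff set in the earlier primary screen, cut at about 19% in these data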;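 also: 0% = enzyme with DMSO and 100% = DMSO wells lacking enzyme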
BODIPY interf: 535nm fluorescence interference, HGIII-sPLA2 counter-screen; shares compounds with HGIII-sPLA2 inh; BODIPY FL product fluorescence interference, QFRET; inhibition, % at 12.2 µM; 2,000 compounds, 8.5% hits; AID 743282;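 active = average inhibition above the solvent-only control mean plus 3 SD, cut at about 6% in these data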;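 also: 0% = DMSO with substrate plus product and 100% = DMSO with substrate alone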
BODIPY interf DR: 535nm optical interference dose response, HGIII-sPLA2 counter-screen | shares compounds with HGIII-sPLA2 inh | BODIPY FL product fluorescence interference, cell-free | IC50, µM | 240 tested, under 10 active | AID 743455;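 active = IC50 at or below 10 µM; inactive = IC50 above 10 µM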
* marks the source's active call; other numbers are inactive results; i = inactive; x = not tested or not shown.

SMILES	HGIII-sPLA2 inh	PLCg1 inh	proKLK7 act	ADAM10 inh	PLCb3 inh	ADAM17 inh	sPLA2 confirm	BODIPY interf	others
O=C(Nc1nc2ccccc2[nH]1)c1ccc(F)c(S(=O)(=O)N2CCOCC2)c1	21*	-5	0	1	-7	0	9	-4
COc1ccc(NC(=O)C(Cl)=C(Cl)Cl)cn1	1	0	-1	-2	3	0	x	x
CCOc1ccc(C(=O)NC(=S)Nc2ccc(NC(=O)c3ccco3)cc2)cc1[N+](=O)[O-]	2	-1	-1	5	-1	0	x	x
CCOC(=O)c1ccc(NC(=S)Nc2cccc(N)n2)cc1	22*	-7	0	2	-9	-6	22*	-5
CCOC(=O)c1cc(C#N)c(SCC(=O)c2cc(C#N)c(SC)nc2C)nc1C	20*	-20	-1	-2	-26	-8	-11	-3
CCn1c2ccccc2c2cc(NC(=O)c3ccc(Br)o3)ccc21	21*	-18	-1	3	-21	3	16	-2
COc1cccc(OC)c1C(=O)NCCc1ccccc1	21*	4	0	-5	-6	-6	-7	-7
Cc1ccccc1NC(=O)c1c(C)[nH]c(=S)c(C#N)c1-c1ccco1	20*	-29	-1	1	-34	-2	20*	2
Cc1ccc(S(=O)(=O)N2CCN(S(=O)(=O)c3ccc(C)cc3)C2c2ccccc2)cc1	-19	1	0	3	2	4	x	x
Cc1ccc(S[C@@H](CCN2CC[C@H](C)CCC2=O)c2ccccc2)cc1	1	-2	0	-2	1	-3	x	x
CCn1c(SCC(=O)NN=Cc2ccc(C(=O)O)cc2)nc2ccccc21	-1	-4	0	-3	3	1	x	x
Brc1csc(C=Nc2ccc3c(c2)OCCOCCOCCOCCO3)c1	14	-11	-1	-20	-13	-8	x	x
COC(=O)c1ccccc1NC(=S)NC(NC(=O)c1ccccc1[N+](=O)[O-])C(Cl)(Cl)Cl (configuration not stated)	3	3	-1	-3	1	-6	x	x
O=C(N/N=C/c1cc(Br)cc(Br)c1O)c1cccc(N2CCCC2=O)c1	28*	-25	-2	-13	-44	-8	24*	4
COc1ccc(N2CCN(CCCNC(=O)Cn3c(=O)c4cccn4c4c(C)ccnc43)CC2)cc1	2	6	x	9	4	-2	x	x
COc1ccc(N=C(N)NC(=O)OCc2ccccc2)cc1	5	0	0	-6	0	-1	x	x
Cc1cccc2sc(NNC(=O)c3ccc(S(=O)(=O)N4CCCC(C)C4)cc3)nc12 (configuration not stated)	34*	-203	-2	-8	-243	6	38*	1	BODIPY interf DR=>122
CCn1cc(C(=O)Nc2sc(C)c(C)c2C(=O)OC)cn1	20*	-7	0	-8	-15	-4	-3	-12
CCc1cnc(Nc2nc(C(N)c3ccccc3Cl)cs2)nc1 (configuration not stated)	26*	9	-1	-1	-2	-1	3	-7
COc1cccc(N=Nc2c(=O)[nH]n3c(C)cc(C)nc23)c1	22*	3	0	5	4	7	-5	0
CCCCSc1nc2c(c(=O)[nH]1)CCC2	20*	2	0	-5	1	-5	0	-3
O=S1(=O)c2c(cccc2N2CCC[C@@H]2CO)O[C@@H]2CCN1C2	17	-4	0	-5	-5	-4	x	x
O=C1CSc2ccc(C(=O)N3CCCC(C(=O)N4CCN(c5ccc(F)cc5)CC4)C3)cc2N1 (configuration not stated)	1	2	0	-12	2	4	x	x
Cc1cccc(NNC(=S)Nc2c(C)cccc2C)c1	19*	-1	0	10	-8	0	29*	-4	BODIPY interf DR=>122
O=C(CSc1ccccc1)NNC(=O)c1ccccc1O	20*	-22	-2	-49	-27	-19	9	-3
SMILES	HGIII-sPLA2 inh	PLCg1 inh	proKLK7 act	ADAM10 inh	PLCb3 inh	ADAM17 inh	sPLA2 confirm	BODIPY interf	others
CCN(CC)C(=O)CC[C@@H]1CC[C@]2(CCCN(Cc3cccnc3)C2)O1	4	-2	0	-7	-1	-3	x	x
N#Cc1cc2c(=O)n3ccccc3nc2n(-c2ccc(Cl)cc2)c1=O	3	-77	3	i	-90	-190	x	x
CCOc1ccc2c(c1)c(N=Nc1cccc(C(=O)O)c1)c(O)n2C	-3	0	0	-4	-1	-1	x	x
O=C(NC(=S)NNC(=O)c1ccccc1O)c1cccs1	30*	-3	0	-1	-7	2	30*	-3	BODIPY interf DR=>122
C(=C\N1CCCCCC1)/c1nnnn1-c1ccc(-c2ccccc2)cc1	20*	-11	0	3	-13	-3	5	-4
O=C(Nc1ccccc1)C1CCCCN1S(=O)(=O)c1ccccc1 (configuration not stated)	0	0	1	2	-4	-4	x	x
Oc1ccc(CCc2ccccc2)c2cccnc12	26*	-9	x	-3	-7	2	21*	-3
Clc1ccc(CNCC2CCCO2)cc1 (configuration not stated)	5	-1	0	-5	-5	-5	x	x
C#CC[N+](C)(C)CCCCCCCCCCCC	23*	8	0	-16	2	-2	-6	-33
O=C(CCCC1=NS(=O)(=O)c2ccccc2N1)N1CCN(c2ccccc2Cl)CC1	-12	1	0	3	2	-1	x	x
C=CCN1C(=O)[C@@H](CC(=O)N2CCCCC2)[C@]2(C(=O)OCC)CCCCC/C=C/12	2	2	0	2	0	-1	x	x
CCn1c(S(=O)(=O)O)nc2ccccc21	20*	2	0	-8	-12	-5	0	-3

High-throughput results deposited in PubChem by The Scripps Research Institute Molecular Screening Center.
